From the supplement of paper PMC3545927
The list shows a part of the results. No count for the full screen is at hand.

Molecular target: furin, P09958
Test: furin cleavage Z-score vs untreated control; higher = more cleavage, active = 3.5 or more, inactive = 1 or less, 8 variable residues between constant flanks
Procedure, shortened: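 The cleavage Z-score is the log read count relative to furin-free reactions, lowess-adjusted and scaled by median absolute deviation. Counts came from sequencing DNA released from bead-bound 8-mer peptide–cDNA fusions after digestion with purified furin for 7.5, 15 or 30 min.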
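Further: purified furin at 1:10 enzyme:substrate in 50 mM HEPES pH 7.5.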

Chain of furin, P09958 (P09958 whole entry): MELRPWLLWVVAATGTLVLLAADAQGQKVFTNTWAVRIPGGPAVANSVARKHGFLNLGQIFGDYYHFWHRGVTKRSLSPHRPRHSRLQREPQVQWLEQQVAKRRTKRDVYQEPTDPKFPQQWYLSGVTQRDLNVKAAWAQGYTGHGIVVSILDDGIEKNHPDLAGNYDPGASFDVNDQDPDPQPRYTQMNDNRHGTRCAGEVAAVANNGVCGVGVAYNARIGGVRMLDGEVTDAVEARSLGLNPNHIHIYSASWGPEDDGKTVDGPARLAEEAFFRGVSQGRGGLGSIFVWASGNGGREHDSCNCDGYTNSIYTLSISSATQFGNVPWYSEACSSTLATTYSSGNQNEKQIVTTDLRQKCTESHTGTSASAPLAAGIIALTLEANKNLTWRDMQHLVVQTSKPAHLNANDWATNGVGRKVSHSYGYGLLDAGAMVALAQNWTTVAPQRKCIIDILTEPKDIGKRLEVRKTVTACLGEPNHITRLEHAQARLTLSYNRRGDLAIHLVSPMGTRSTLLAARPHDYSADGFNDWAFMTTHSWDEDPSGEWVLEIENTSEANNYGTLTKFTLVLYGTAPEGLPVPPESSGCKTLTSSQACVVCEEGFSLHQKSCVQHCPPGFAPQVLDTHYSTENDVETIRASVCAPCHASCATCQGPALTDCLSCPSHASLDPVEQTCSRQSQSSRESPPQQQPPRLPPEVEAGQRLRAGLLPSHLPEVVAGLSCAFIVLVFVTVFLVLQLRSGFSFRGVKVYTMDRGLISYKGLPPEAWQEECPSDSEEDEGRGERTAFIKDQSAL

Row | Sequence | furin cleavage Z-score (7.5 min) | furin cleavage Z-score (15 min) | furin cleavage Z-score (30 min)
1 | CAKEVKAAASAGNASASA [HC1405] | 0.037 (inactive) | -0.691 (inactive) | 0.852 (inactive)
2 | CAKYLFNWAVAGNASASA [HC1632] | -0.0484 (inactive) | 0.619 (inactive) | 0.965 (inactive)
3 | CASSECTTPCAGNASASA [HC1143] | -0.401 (inactive) | 1.52 | 0.461 (inactive)
4 | CATVCCSMSYAGNASASA [HC1998] | 0.937 (inactive) | 0.131 (inactive) | 0.837 (inactive)
5 | CAGAGLAGAAAGNASASA [HC1076] | -0.496 (inactive) | -0.493 (inactive) | -0.847 (inactive)
6 | CAHHSPLKRSAGNASASA [FS-30] | -0.21 (inactive) | 0.983 (inactive) | 1.29
7 | CATIKRLKRSAGNASASA [FS-97] | 11.2 (active) | 11.4 (active) | 9.36 (active)
8 | CAAVARLKRSAGNASASA [FS-218] | 12.9 (active) | 11 (active) | 9 (active)
9 | CATIKRSVISAGNASASA [FS-2853] | 0.545 (inactive) | 0.855 (inactive) | -1.24 (inactive)
10 | CAEDPCHRPSAGNASASA [HC2331] | -1.74 (inactive) | -0.655 (inactive) | 0.261 (inactive)
11 | CAGAVQWMNRAGNASASA [HC1116] | 0.142 (inactive) | 1.71 | -0.148 (inactive)
12 | CAHQRRKYRSAGNASASA [FS-796] | 4.89 (active) | 5.12 (active) | 6.05 (active)
13 | CAKLNRRSRKAGNASASA [FS-810] | 4.08 (active) | 6.18 (active) | 5.19 (active)
14 | CAKLNRKYRSAGNASASA [FS-1132] | 9.69 (active) | 8.1 (active) | 6.59 (active)
15 | CAEAIYQCCDAGNASASA [HC1489] | 1.16 | 0.588 (inactive) | 0.702 (inactive)
16 | CATIFKIRMYAGNASASA [HC473] | -0.151 (inactive) | 0.348 (inactive) | -1.46 (inactive)
17 | CASLCRYRRVAGNASASA [FS-1657] | 7.05 (active) | 6.79 (active) | 8.55 (active)
18 | CAGKFRYRRVAGNASASA [FS-242] | 9.76 (active) | 11.9 (active) | 8.82 (active)
19 | CASLMAFTAAAGNASASA [HC1055] | -0.632 (inactive) | -0.242 (inactive) | -1.13 (inactive)
20 | CAAAASKVKAAGNASASA [HC1407] | 0.991 (inactive) | -0.764 (inactive) | -0.995 (inactive)
21 | CARARRAVQKAGNASASA [FS-3149] | 1.2 | 0.71 (inactive) | 1.68
22 | CARARRQDVKAGNASASA [FS-2649] | 0.761 (inactive) | 0.529 (inactive) | 2.07

Row | Sequence | furin cleavage Z-score (7.5 min) | furin cleavage Z-score (15 min) | furin cleavage Z-score (30 min)
23 | CARCRRALRRAGNASASA [FS-1687] | 3.87 (active) | 3.85 (active) | 7.16 (active)
24 | CARARRALRRAGNASASA [FS-2130] | 3.99 (active) | 4.89 (active) | 7.04 (active)
25 | CARARRAVDKAGNASASA [FS-2252] | 6.76 (active) | 6.96 (active) | 6.15 (active)
26 | CARARRVTDAAGNASASA [FS-2890] | -1.51 (inactive) | -0.986 (inactive) | -0.304 (inactive)
27 | CAVCAAILRRAGNASASA [HC1109] | -1.76 (inactive) | -0.361 (inactive) | 0.614 (inactive)
28 | CARCIRAFCRAGNASASA [FS-2897] | -0.211 (inactive) | 0.945 (inactive) | 0.335 (inactive)
29 | CARARRVLEAAGNASASA [FS-1685] | -0.496 (inactive) | -0.739 (inactive) | -0.66 (inactive)
30 | CARARRAIAAAGNASASA [FS-3148] | 5.95 (active) | 5.73 (active) | 4.12 (active)
31 | CAAGVGIYLLAGNASASA [HC1661] | -0.0484 (inactive) | -0.628 (inactive) | 0.389 (inactive)
32 | CARLHGLSAFAGNASASA [HC1603] | -0.521 (inactive) | -1.08 (inactive) | 0.0737 (inactive)
33 | CAFTPCSGSWAGNASASA [HC1827] | -0.899 (inactive) | -0.656 (inactive) | -0.511 (inactive)
34 | CACEMEECSQAGNASASA [HC1800] | -0.225 (inactive) | 0.44 (inactive) | -0.298 (inactive)
35 | CARLRKGCGAAGNASASA [FS-2157] | -0.162 (inactive) | 0.798 (inactive) | -0.0332 (inactive)
36 | CAQKGRVRRAAGNASASA [FS-78] | 11.9 (active) | 10.5 (active) | 7.65 (active)
37 | CAAPRRLRRAAGNASASA [FS-7] | 6.44 (active) | 6.75 (active) | 5.94 (active)
38 | CAGKVRLRRAAGNASASA [FS-655] | 8.27 (active) | 7.38 (active) | 7.81 (active)
39 | CAGKVLIDILAGNASASA [HC1083] | -0.625 (inactive) | -0.337 (inactive) | -0.826 (inactive)
40 | CALEGRRKRAAGNASASA [FS-938] | 9.45 (active) | 10.2 (active) | 8.2 (active)
41 | CARGVAKAVDAGNASASA [HC754] | -0.917 (inactive) | 0.591 (inactive) | 0.29 (inactive)
42 | CALWILQASLAGNASASA [HC610] | -0.000456 (inactive) | 2.88 | 1.52
43 | CADCNTCVTQAGNASASA [HC887] | 0.505 (inactive) | -0.795 (inactive) | -0.033 (inactive)
44 | CAEVPCHCPSAGNASASA [HC2380] | -0.21 (inactive) | 0.0658 (inactive) | -0.42 (inactive)
